A short description of test [1]: A CellTox Green Cytotoxicity Assay to monitor cytotoxicity in HepG2 cells - 16 hour (AID 1224876). Note: nearly all actives have a fitted effect of over 45% in size. The method, boiled down: (§1)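 Real-time, homogeneous cytotoxicity readout: dead-cell DNA staining by CellTox Green in HepG2 monolayers, fluorescence measured at timed intervals up to 40 h of continuous compound exposure.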
The nature of test [2]: A CellTox Green Cytotoxicity Assay to monitor cytotoxicity in HepG2 cells - 24 hour (AID 1224878). Note: nearly all actives have a fitted effect of over 45% in size. The procedure, abridged: as §1
Test [3] can be described thus: A CellTox Green Cytotoxicity Assay to monitor cytotoxicity in HepG2 cells - 40 hour (AID 1224879). Note: nearly all actives have a fitted effect of over 40% in size. The method, boiled down: as §1
Test [4] is described as follows: qHTS RealTime-Glo MT Cell Viability Assay in HEK293 cells - 0 hour (AID 1224880). Note: top concentration of the series differs between compounds; nearly all actives have a fitted effect of over 45% in size. The method, boiled down:
(§2)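 Nonlytic bioluminescent viability monitoring. HEK293 at 600 cells/well with reagent; 5 h settle; compound transfer by pintool; plates held at 37 C and read at set time points.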

Test [5] is described as follows: A CellTox Green Cytotoxicity Assay to monitor cytotoxicity in HEK293 cells - 32 hour (AID 1224881). Note: nearly all actives have a fitted effect of over 40% in size. Note: potency is the fitted concentration of half-maximal effect. The procedure, abridged:
(§3)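 Cytotoxicity was tracked continuously in HEK293 cells by a DNA-binding dye excluded from viable cells. Compounds were transferred in DMSO 5 h after seeding; fluorescence was recorded at intervals up to 40 h.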

The nature of test [6]: A CellTox Green Cytotoxicity Assay to monitor cytotoxicity in HepG2 cells - 0 hour (AID 1224882). Note: nearly all actives have a fitted effect of over 35% in size. The method, boiled down: as §1
Test [7] can be described thus: A CellTox Green Cytotoxicity Assay to monitor cytotoxicity in HepG2 cells - 32 hour (AID 1224883). Note: nearly all actives have a fitted effect of over 50% in size. The procedure, abridged: as §1
A short description of test [8]: A CellTox Green Cytotoxicity Assay to monitor cytotoxicity in HEK293 cells - 8 hour (AID 1224884). Note: nearly all actives have a fitted effect of over 35% in size. The method, boiled down:
as §3

A short description of test [9]: qHTS RealTime-Glo MT Cell Viability Assay in HepG2 cells - 16 hour (AID 1224885). Note: nearly all actives have a fitted effect of over 50% in size. The procedure, abridged: (§4)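 Real-time, nonlytic viability: 600 HepG2 cells/well mixed with NanoLuc enzyme plus prosubstrate; 5 h settle, compound (DMSO) added by pintool; luminescence monitored over 40 h at 37 C.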
A short description of test [10]: A CellTox Green Cytotoxicity Assay to monitor cytotoxicity in HEK293 cells - 16 hour (AID 1224888). Note: nearly all actives have a fitted effect of over 35% in size. The method, boiled down: as §3
A short description of test [11]: qHTS RealTime-Glo MT Cell Viability Assay in HepG2 cells - 0 hour (AID 1224889). Note: nearly all actives have a fitted effect of over 50% in size. The procedure, abridged: as §4
For orientation: qHTS replaces the single test concentration by a dilution series.

Test [12] can be described thus: A CellTox Green Cytotoxicity Assay to monitor cytotoxicity in HepG2 cells - 8 hour (AID 1224890). Note: nearly all actives have a fitted effect of over 45% in size. Note: potency is the fitted concentration of half-maximal effect. The method, boiled down:
as §1

Test [13] in a line: qHTS assay to identify small molecule antagonists of the estrogen receptor alpha (ER-alpha) signaling pathway using the BG1 cell line in the presence of 0.1 nM 17-beta-estradiol - cell viability counter screen (AID 1259241). Note: nearly all actives have a fitted effect of over 40% in size. The procedure, abridged:
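Estradiol-stimulated (0.1 nM) VM7Luc4E2 cells exposed to compounds 22 hr; viability measured by fluorescence of cleaved CellTiter-Fluor substrate after 30 min.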

A short description of test [14]: qHTS assay to identify small molecule antagonists of the androgen receptor (AR) signaling pathway using the MDA cell line in the presence of 0.5 nM R1881 - cell viability counter screen (AID 1259242). Note: nearly all actives have a fitted effect of over 45% in size. The procedure, abridged: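 Cytotoxicity toward MDA-kb2 cells is measured by CellTiter-Fluor live-cell protease fluorescence after 16 hr compound exposure at 37C in the presence of 0.5 nM R1881 stimulator.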

Test [15] addresses Estrogen receptor (Homo sapiens) (UniProt P03372). Put plainly: qHTS assay to identify small molecule antagonists of the estrogen receptor alpha (ER-alpha) signaling pathway using the BG1 cell line in the presence of 0.1 nM 17-beta-estradiol (AID 1259244). Note: nearly all actives have a fitted effect of over 50% in size. The method, boiled down: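 After 5 days in hormone-depleted medium (charcoal-stripped serum, no phenol red), VM7Luc4E2 cells were seeded, incubated 24 h, then co-treated with compound and 0.1 nM (final) estradiol for 22 h before luminescence detection.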

Test [16] can be described thus: qHTS RealTime-Glo MT Cell Viability Assay in HEK293 cells - 24 hour (AID 1224886). The method, boiled down:
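Cells + reagent dispensed (600 cells/well, HEK293) → 5 h at 37 C/5% CO2 → 23 nL compound in DMSO pinned → 40 h at 37 C → luminescence read at 0, 8, 16, 24, 32, 40 h.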

Test [17] in a line: qHTS RealTime-Glo MT Cell Viability Assay in HEK293 cells - 8 hour (AID 1224887). The procedure, abridged:
as §2

Test [18] is described as follows: qHTS assay to identify small molecule phospholipidosis (PLD) inducers (AID 1259344; active = well fitted curve in the direction sought with a large enough effect; an effect the other way counts as inactive or inconclusive). The procedure, abridged:
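Phospholipidosis is scored by imaging LipidTOX-stained pits in HepG2 cells exposed to compound for 24 h at 37 C; pit counts and integrated intensities per well and per cell serve as outputs.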

Test [19] has as its target Androgen receptor (Homo sapiens) (UniProt P10275). Put plainly: qHTS assay to identify small molecule antagonists of the androgen receptor (AR) signaling pathway using the MDA cell line in the presence of 0.5 nM R1881 (AID 1259243). The procedure, abridged: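 Steps: seed MDA-kb2 cells, incubate 5 hr at 37C; pin-transfer compounds in DMSO; add R1881 to 0.5 nM final; incubate 16 hr; add ONE-Glo, wait 30 min at room temperature; read luminescence.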

A short description of test [20]: qHTS RealTime-Glo MT Cell Viability Assay in HepG2 cells - 32 hour (AID 1224877). Note: nearly all actives have a fitted effect of over 55% in size. The method, boiled down:
as §4

Inconclusive results are not listed. Activity calls are given as the source filed them. Unless noted, calls come from the whole dose curve; as a rule, active = well fitted curve in the direction sought with a large enough effect in the repeat runs; inconclusive = weak or mixed curves; inactive = no such curve, though single readings can be large; an effect the other way counts as inactive or inconclusive.

Sequence of Estrogen receptor (Homo sapiens) (P03372 whole entry, looked up): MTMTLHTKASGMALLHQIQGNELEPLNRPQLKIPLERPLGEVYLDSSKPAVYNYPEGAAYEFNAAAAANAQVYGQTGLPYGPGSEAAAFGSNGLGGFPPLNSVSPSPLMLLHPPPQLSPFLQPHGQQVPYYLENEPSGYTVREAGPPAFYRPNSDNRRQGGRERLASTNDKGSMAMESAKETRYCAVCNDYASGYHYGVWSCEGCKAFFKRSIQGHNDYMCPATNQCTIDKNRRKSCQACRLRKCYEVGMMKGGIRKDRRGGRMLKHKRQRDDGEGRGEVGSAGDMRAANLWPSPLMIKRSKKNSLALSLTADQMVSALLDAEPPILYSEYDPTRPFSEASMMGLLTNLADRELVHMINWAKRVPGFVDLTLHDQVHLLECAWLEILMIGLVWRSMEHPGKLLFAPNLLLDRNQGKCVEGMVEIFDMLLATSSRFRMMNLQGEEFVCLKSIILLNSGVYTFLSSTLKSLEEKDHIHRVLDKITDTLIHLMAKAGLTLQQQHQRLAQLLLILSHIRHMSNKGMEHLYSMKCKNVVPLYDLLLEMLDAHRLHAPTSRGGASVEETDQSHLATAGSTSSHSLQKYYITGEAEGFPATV
Sequence of Androgen receptor (Homo sapiens) (P10275 whole entry, looked up): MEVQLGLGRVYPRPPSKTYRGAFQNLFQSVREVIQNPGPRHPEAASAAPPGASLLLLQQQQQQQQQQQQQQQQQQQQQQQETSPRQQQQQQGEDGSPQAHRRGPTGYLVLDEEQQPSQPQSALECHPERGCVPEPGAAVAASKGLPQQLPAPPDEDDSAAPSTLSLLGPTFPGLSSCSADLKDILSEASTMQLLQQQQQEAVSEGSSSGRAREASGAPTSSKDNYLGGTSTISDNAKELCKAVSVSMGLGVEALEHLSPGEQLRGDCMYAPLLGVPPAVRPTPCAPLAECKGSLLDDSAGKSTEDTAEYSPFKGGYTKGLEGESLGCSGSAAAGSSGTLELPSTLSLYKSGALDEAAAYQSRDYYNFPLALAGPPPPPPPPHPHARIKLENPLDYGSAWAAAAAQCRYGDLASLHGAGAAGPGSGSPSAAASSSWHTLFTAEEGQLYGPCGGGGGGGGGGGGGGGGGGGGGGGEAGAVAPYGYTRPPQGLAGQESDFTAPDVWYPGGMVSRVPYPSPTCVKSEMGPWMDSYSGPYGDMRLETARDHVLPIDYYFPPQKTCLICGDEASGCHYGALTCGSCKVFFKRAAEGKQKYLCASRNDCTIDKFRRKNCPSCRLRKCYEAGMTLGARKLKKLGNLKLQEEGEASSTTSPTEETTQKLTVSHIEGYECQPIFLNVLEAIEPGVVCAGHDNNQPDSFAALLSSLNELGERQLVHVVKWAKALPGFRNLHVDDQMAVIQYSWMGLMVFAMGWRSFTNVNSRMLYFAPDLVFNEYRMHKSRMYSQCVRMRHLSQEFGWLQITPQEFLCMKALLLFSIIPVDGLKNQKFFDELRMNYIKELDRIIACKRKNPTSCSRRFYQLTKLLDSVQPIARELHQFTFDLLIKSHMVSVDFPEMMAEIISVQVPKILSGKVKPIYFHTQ

With `COc1nc(N)nc2nc[nH]c12`, the Potency result in test [1], in test [2], in test [3], in test [4], in test [5] and in test [6] was “inactive” each time. Besides, the Potency entry in [7], in [8], in [10], in [11] and in [12] was “inactive” in each case. The result in test [9], in test [13], in test [14] and in test [15] was inactive.
Consider `O=C(O)CCCCCC(=O)O`, for which the Potency entry in [1], in test [2], in test [3], in test [4], in test [7] and in [16] was “inactive” in each case. In addition, the Potency result in [17], in [11] and in test [12] was “inactive” each time. For the same compound, the Potency in test [5] is 22 µM (active). The outcome in test [9], in [13] and in [14] was inactive.
Regarding `O=C(O)c1cc2ccccc2nc1C(=O)O`, the Potency entry in test [1], in [2], in test [3], in test [4], in [5] and in test [6] was “inactive” throughout. Also, the Potency result in test [8], in [16], in test [17], in test [10], in test [11] and in [12] was “inactive” throughout. For the same compound, the outcome in test [9], in test [13], in [14] and in [15] was inactive.
On to `CNCCS(=O)(=O)O`, for which the Potency entry in test [1], in test [2], in [3], in test [4], in test [5] and in [7] was “inactive” in each case. For the same compound, the Potency entry in test [16], in [17], in [10], in test [11] and in test [12] was “inactive” each time. Also, the compound was classed as inactive in [9], in test [13] and in [14].
Consider `CCNC(=O)NCc1cccc(Cl)c1`, for which the Potency result in test [1], in [2], in test [3], in test [4], in test [5] and in [6] was “inactive” throughout. In addition, the Potency entry in test [7], in test [16], in test [17], in test [10], in test [11] and in test [12] was “inactive” in each case. For the same compound, the call in test [9], in test [13], in test [14], in test [15] and in [18] was inactive.
With `CCC(=O)Oc1ccc2c(c1)CC[C@@H]1[C@@H]2CC[C@@]2(C)[C@H]1C[C@@H](OC(=O)CC)[C@@H]2OC(=O)CC`, the Potency result in test [3], in test [4], in [5], in test [7], in test [8] and in test [16] was “inactive” each time. Further, the Potency result in test [17], in test [10] and in [11] was “inactive” each time. Moreover, the compound was classed as inactive in test [9], in test [13] and in test [14]. For the same compound, the Potency in test [19] was 8.41 µM (active).
Consider `CO[Si](CCCn1c(=O)n(CCC[Si](OC)(OC)OC)c(=O)n(CCC[Si](OC)(OC)OC)c1=O)(OC)OC`, for which the Potency result in [1], in test [2], in [3], in test [4], in test [5] and in [6] was “inactive” throughout. For the same compound, the Potency entry in test [7], in [16], in test [17], in test [10], in test [11] and in test [12] was “inactive” throughout. The call in [9] and in test [13] was inactive.
Regarding `CCCCCC/C=C/C(=O)OC`, the outcome in test [20], in [9] and in test [13] was inactive. Moreover, the Potency entry in test [4], in test [8], in test [16], in [17] and in test [11] was “inactive” each time. Also, the Potency in test [12] was 49 µM (active).
Turning to `CCCSSCCC`, the Potency entry in test [1], in [2], in test [3], in test [4], in test [5] and in test [6] was “inactive” throughout. Also, the Potency result in [8], in test [16], in test [17], in test [10], in test [11] and in test [12] was “inactive” in each case. Besides, the compound was classed as inactive in test [9], in test [13] and in test [15].
As to `O=C[O][Al]([O]C=O)[O]C=O`, the Potency result in test [1], in test [2], in [5], in test [6], in test [7] and in test [16] was “inactive” in each case. For the same compound, the Potency result in test [10], in [11] and in [12] was “inactive” each time. Further, the compound was classed as inactive in [9], in test [13], in [14] and in test [15].

Source of the values: PubChem BioAssay (Tox21).
